According to the supplement of paper PMC7858590:
± gives the standard deviation of the averaged measurements. The full ranking holds about 3,800 compounds; the median of “cell shape (eccentricity) Z-score vs DMSO control” is about 1.1, and the lowest 2% start at about -4.7. The sample as a whole holds a higher share of the lowest values than the screen did.

system: human monocyte-derived macrophages (M0); experiment: cell shape (eccentricity) Z-score vs DMSO control; higher = more elongated, M2-like morphology; conditions: 20 µM; 24 h; macrophage state: M0 (M-CSF)

Compound	cell shape (Z-score)
CCNC(=O)[C@@H]1CCCN1C(=O)[C@H](CCCNC(=N)N)NC(=O)[C@H](CC(C)C)NC(=O)[C@@H](COC(C)(C)C)NC(=O)[C@H](Cc1ccc(O)cc1)NC(=O)[C@H](CO)NC(=O)[C@H](Cc1c[nH]c2ccccc12)NC(=O)[C@H](Cc1cnc[nH]1)NC(=O)C1CCC(=O)N1 (some centres not stated)	-0.749
NC(=O)c1ccc(-c2nc(-c3ccc4c(c3)OCCO4)c(-c3ccccn3)[nH]2)cc1	4.12
C[C@H]1CN([C@@H](C)CO)S(=O)(=O)c2ccc(C#Cc3ccncc3)cc2O[C@@H]1CN(C)C(=O)Nc1ccc2c(c1)OCO2	-10.9
Cc1cc(O)c2c(c1)C(=O)C1=C(C2=O)C(O)C(O)C(O)C1O (configuration not stated)	-13.9
C/C=C/C#CC#C[C@@H](O[C@@H]1O[C@H](CO)[C@@H](O)[C@H](O)[C@H]1O)[C@H](O)/C=C/CCCO	-5.71
CCCCCCCCc1ccc(-c2ccc(C(=O)O)cc2)cc1	7.84
CN[C@H]1CC[C@@H](c2ccc(Cl)c(Cl)c2)c2ccccc21	-5.32
CCc1cc(C(C)=O)c(O)cc1OCCCCCC(C)(C)c1nnn[nH]1	1.49
COc1ccc(/C=C/C(=O)c2ccc(O)cc2O)cc1	-5.34
C[C@@H]1O[C@@H](O[C@H]2[C@H](OC(=O)[C@]34CCC(C)(C)C[C@H]3C3=CCC5[C@@]6(C)C[C@H](O)[C@H](O[C@@H]7O[C@H](CO)[C@@H](O)[C@H](O)[C@H]7O)[C@@](C)(CO)C6[C@H](O)C[C@@]5(C)[C@]3(C)CC4)OC[C@H](O)[C@@H]2O)[C@H](O)[C@H](O)[C@H]1O[C@@H]1OC[C@@H](O)[C@H](O[C@@H]2OC[C@](O)(CO)[C@H]2O)[C@H]1O (some centres not stated)	-6.49
COc1cc(/C=C/c2cc(O)cc(O[C@@H]3O[C@H](CO)[C@@H](O)[C@H](O)[C@H]3O)c2)ccc1O[C@@H]1O[C@H](CO)[C@@H](O)[C@H](O)[C@H]1O	2.22
NCCCCCc1cnc[nH]1	-0.662
C[C@@H]1O[C@@H](O[C@@H]2[C@@H](O)[C@H](O[C@@H]3[C@@H](O)[C@@H](O)[C@H](O[C@H]4[C@H](OC(=O)[C@]56CCC(C)(C)C[C@H]5C5=CCC7[C@@]8(C)C[C@H](O)[C@H](O[C@@H]9O[C@H](C(=O)O)[C@@H](O)[C@H](O)[C@H]9O)[C@@](C)(CO)C8[C@H](O)C[C@@]7(C)[C@]5(C)C[C@H]6O)OC[C@H](O)[C@@H]4O)O[C@H]3C)OC[C@H]2O)[C@H](O)[C@H](O)[C@H]1O (some centres not stated)	0.295
CC[N+](C)(CC)CC(=O)Nc1c(C)cccc1C	-0.632
C=C1CCC2(C(=O)OC3OC(CO)C(O)C(O)C3O)CCC3(C)C(=CCC4C5(C)CC(O)C(OC6OCC(O)C(O)C6OC6OC(CO)C(O)C(O)C6O)C(C)(CO)C5CCC43C)C2C1 (configuration not stated)	0.275
Cc1cc2nc3c(=O)[nH]c(=O)nc-3n(C[C@@H](O)[C@@H](O)[C@@H](O)CO)c2cc1C	0.422
Cn1c(=O)c2c(n(C)c1=O)n(C)c(=O)n2C	0.458
CC1(C)O[C@@H]2CC3C4CCC5=CC(=O)C=C[C@]5(C)[C@@]4(F)[C@@H](O)C[C@]3(C)[C@]2(C(=O)CO)O1 (some centres not stated)	-2.57
CC(Cc1ccc(O)c(O)c1)(NN)C(=O)O (configuration not stated)	-0.173
CC1CC(=O)C2C(O)(C1)CC(O)C13OC21C(=O)c1cccc(O)c1C3O (configuration not stated)	3.39 ± 2.6
CCn1cc(C(=O)O)c(=O)c2cc(F)c(N3CCN(C)CC3)cc21	-1.21
COc1ccc2c(c1OC)OC[C@@H](c1ccc(OC)c(OC)c1OC)C2	2.19
C#CC1(OCC(O)CN2CCN(c3ccccc3OC)CC2)CCCCC1 (configuration not stated)	-0.311
CCOC(=O)[C@H](CCc1ccccc1)N[C@@H](C)C(=O)N1Cc2ccccc2C[C@H]1C(=O)O	2.22

Compound	cell shape (Z-score)
CC(C)N1C[C@@H](C)[C@H](CN(C)Cc2ccc(Oc3ccccc3)cc2)Oc2c(NC(=O)c3ccncc3)cccc2C1=O	2.27
C=C1C(=O)O[C@H]2C1CCC(C)=C1C(=O)C=C(C)[C@@H]12 (some centres not stated)	-3.7
c1ccc2nc(C3=NCCN3)cnc2c1	1.3
CCC(=O)OCC1=CCCC2C1(C)CCC(C)C2(C)CCC(C)CC(=O)O (configuration not stated)	0.255
O=C(O)/C=C/c1ccccc1O[C@@H]1O[C@H](CO)[C@@H](O)[C@H](O)[C@H]1O	1.56
O=C(/C=C/c1ccccc1)CC(O)CCc1ccccc1 (configuration not stated)	-0.2
CCOC(=O)C1C(=O)C(=O)Nc2ccccc21 (configuration not stated)	2.09
COc1cc(C)c(C(=O)O[C@H]2[C@@H](OC(C)=O)[C@H](n3ccc(=O)[nH]c3=O)O[C@@H]2CO)c(OC)c1	1.91 ± 0.92
COC(CCc1ccc(O)c(O)c1)CC(=O)CCc1ccc(O)c(O)c1 (configuration not stated)	1.18
Cc1c(Cl)cccc1Nc1ccccc1C(=O)O	1.66
Cc1cc(O)c2c(c1)C(=O)c1cccc(O)c1C2=O	3.93
O=C(O)c1cc2cc(OCc3ccccc3)ccc2[nH]1	1.63
O=C(Nc1ccccc1)c1cc([N+](=O)[O-])ccc1Cl	-1.03
C=C[C@@](C)(O)CCC1C(=C)CCC2[C@@](C)(CO)CCC[C@]12C (some centres not stated)	4.09
CCOc1cc(/C=C(/C#N)C(N)=O)cc(CSc2ccccc2)c1O	2.62
C=C1C(=O)O[C@@H]2[C@H]3C(CO)=CC(=O)C3=C(C)C[C@H](OC(=O)Cc3ccc(O)cc3)[C@@H]12	-6.23
O=C1c2ccc(Nc3ccc(F)cc3F)cc2CCc2ccc(OC[C@H](O)CO)cc21	-6.5
OCCOCCN1CCN(C2=Nc3ccccc3Sc3ccccc32)CC1	2.19
CC(C)NC(=N)NC(=N)Nc1ccc(Cl)cc1	0.874
Nc1ncnc2c1c(-c1cccc(OCc3ccccc3)c1)cn2[C@H]1C[C@H](CN2CCCC2)C1	6.27
CC1(C)CCC(CN2CCN(c3ccc(C(=O)NS(=O)(=O)c4ccc(NCC5CCOCC5)c([N+](=O)[O-])c4)c(Oc4cnc5[nH]ccc5c4)c3)CC2)=C(c2ccc(Cl)cc2)C1	6.74
COc1ccc(S(=O)(=O)N(C(C)=O)c2ccccc2/C=C/c2cc[n+]([O-])cc2)cc1	-4.1
CC(C)n1cnc2c(NCc3ccccc3O)nc(NCCCO)nc21	3.13
